High-throughput results: PubChem, National Center for Advancing Translational Sciences (NCATS)
The list is not random: actives were taken first. Their share in the collection is about 8.7%.
JMJD2A Tudor inh = qHTS Assay for Inhibitors of JMJD2A-Tudor Domain. Potency, µM (series often up to 114 µM), without a hit: at the highest dose activity change, negative = inhibition, hits mostly inhibitors. 390,000 compounds, 4.4% hits. AlphaScreen JMJD2A-Tudor / H3K4me3 peptide binding. Lysine-specific demethylase 4A (Homo sapiens), O75164; note: % is set by controls: 0 for no effect and ±100 for the full control effect; nearly all actives have a fitted effect of over 50% in size
BAZ2B inh = qHTS Assay for Inhibitors of BAZ2B; AlphaScreen BAZ2B-H3K14Ac peptide displacement; Potency, µM (top dose mostly 114 µM), without a hit: top-dose activity change, negative = inhibition, usual class: inhibitors; 360,000 compounds, 4.4% hits; note: % is set by controls: 0 for no effect and ±100 for the full control effect; nearly all actives have a fitted effect of over 60% in size
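AlphaScreen displacement of biotin-H3(5-23)K14Ac peptide (50 nM final) from BAZ2B (50 nM final) in PBS pH 7.4, 0.01% Tween-20; complex preformed 30 min RT, then compounds (top 110 uM) 30 min RT, beads 20 min dark.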
G9a inh = qHTS Assay for Inhibitors of Histone Lysine Methyltransferase G9a; 350,000 compounds, 8.8% hits; Histone-lysine N-methyltransferase EHMT2 (Homo sapiens), Q96KQ7; G9a H3K9 monomethylation, AlphaScreen, 2 h; Potency, µM (top dose mostly 102 µM), inactives show at the highest dose activity, negative = inhibition, usual class: inhibitors; AID 504332, 2011; note: % is set by controls: 0 for no effect and ±100 for the full control effect; nearly all actives have a fitted effect of over 75% in size
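Step 1: enzyme (final 20 nM) with compound, 15 min RT. Step 2: substrate peptide 500 nM and SAM 20 uM, 2 h RT. Step 3: anti-H3K9me1 antibody and AlphaScreen beads, 10 min, then plate read.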
HP1b binding inh = HTS for Inhibitors of HP1-beta Chromodomain Interactions with Methylated Histone Tails. 390,000 compounds, 0.56% hits. Potency, µM (top dose mostly 114 µM), inactives show at the top dose activity change, negative = inhibition, hits mostly inhibitors. AID 540317, 2011. AlphaScreen HP1-beta / biotin-H3K9me3 peptide binding; note: nearly all actives have a fitted effect of over 70% in size
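Compound inhibition of the preformed complex between 50 nM HP1-beta and 50 nM biotinylated H3K9me3 peptide was read by AlphaScreen. Buffer was PBS pH 7.4 with 0.01% Tween-20. Incubations ran 30 min at room temperature, with 10 ug/mL donor/acceptor beads.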
ALOX12 inh = Primary qHTS assay for inhibitors of human arachidonate 12S-lipoxygenase (ALOX12): Round 2 | Potency, µM (highest dose often 108 µM), without a hit: top-dose activity change, negative = inhibition, hits mostly inhibitors | AID 1671190, 2021 | Polyunsaturated fatty acid lipoxygenase ALOX12 (Homo sapiens), P18054 | 580,000 compounds, 1.1% hits | purified 12hLO, xylenol orange hydroperoxide absorbance; note: % is set by controls: 0 for no effect and ±100 for the full control effect
Target sequence (P18054 whole entry, looked up): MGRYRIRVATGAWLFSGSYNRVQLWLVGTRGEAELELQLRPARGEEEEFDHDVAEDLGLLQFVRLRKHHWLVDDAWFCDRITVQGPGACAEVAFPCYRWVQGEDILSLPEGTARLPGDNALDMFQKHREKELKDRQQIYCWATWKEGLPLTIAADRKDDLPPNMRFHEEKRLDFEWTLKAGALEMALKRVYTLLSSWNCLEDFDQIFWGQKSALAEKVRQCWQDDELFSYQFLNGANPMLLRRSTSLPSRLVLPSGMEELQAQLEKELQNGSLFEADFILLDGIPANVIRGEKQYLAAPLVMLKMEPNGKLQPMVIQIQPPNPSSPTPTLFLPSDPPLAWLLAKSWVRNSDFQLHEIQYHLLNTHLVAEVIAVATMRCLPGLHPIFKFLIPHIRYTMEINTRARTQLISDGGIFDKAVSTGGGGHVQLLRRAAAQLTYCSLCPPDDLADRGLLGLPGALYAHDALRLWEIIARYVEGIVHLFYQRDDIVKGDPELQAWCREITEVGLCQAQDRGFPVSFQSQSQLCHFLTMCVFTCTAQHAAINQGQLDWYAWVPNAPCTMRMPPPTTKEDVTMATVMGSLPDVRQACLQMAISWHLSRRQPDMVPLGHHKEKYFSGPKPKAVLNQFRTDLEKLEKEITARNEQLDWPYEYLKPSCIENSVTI
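Hydroperoxide product was detected by ferrous iron/xylenol orange as the 573 to 405 nm absorbance ratio. Arachidonic acid at 40 uM (final) was turned over for 30 min at room temperature by 150 nM human 12hLO, pH 7.0 Hepes buffer, after 15 min compound preincubation.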
Sfp inh = qHTS Assay for Inhibitors of Bacillus subtilis Sfp phosphopantetheinyl transferase (PPTase); 4'-phosphopantetheinyl transferase ffp (Bacillus subtilis), Q9F4F7; Biochemical Sfp PPTase activity, qHTS; Potency, µM, for inactives: largest response in the series, negative = inhibition, most hits filed as inhibitors; 310,000 compounds, 3.5% hits; AID 1490, 2009;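 note: the enzyme is Sfp with the accession as filed and its product quenches rhodamine fluorescence; 0% = enzyme reaction without inhibitor and -100% = no enzyme wells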
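Reaction rates are the 30-min fluorescence difference (ex 525, em 598 nm) in wells containing 15 nM Sfp, 5 uM rhodamine-CoA and 12.5 uM BHQ-2-YbbR at pH 7.6 with 10 mM MgCl2.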
The depositor's hits bear a star; [ ] = remark or other dose. Calls come from the whole dose curve; as a rule, active = well fitted curve in the direction sought with a large enough effect; inconclusive = small, poorly fitted or top-dose-only effect, or another doubt; inactive = no such curve, though single readings can be large; an effect the other way counts as inactive or inconclusive. Potency is the fitted concentration of half-maximal effect.

`Cc1cc(C)cc(CC(CC(=O)O)C(=O)Nc2cccc(C(F)(F)F)c2)c1` (configuration not stated) gave ALOX12 inh 15%.
`Cc1ccc(C(=O)N2CCC(n3cc(-c4nc(C(C)C)no4)nn3)CC2)s1` gave ALOX12 inh 14%.
`COc1ccc(OCC2(C)COc3ccc(C(=O)NCc4cccnc4)cc3N2)cc1` (configuration not stated) gave ALOX12 inh -6%[176 µM].
`CN(C)S(=O)(=O)c1cccc(C(=O)NC(=S)N(CCC#N)Cc2cccnc2)c1` gave JMJD2A Tudor inh -21%, BAZ2B inh 10%, G9a inh 84%[59 µM], HP1b binding inh 25%, ALOX12 inh -1% and Sfp inh 45µM*.
Screening C/C(=C\C(=O)NCc1ccccn1)CCc1ccccc1 returned ALOX12 inh 27%.
O=C1CC(c2ccco2)CC(O)=C1C=NCCO (configuration not stated) was read as JMJD2A Tudor inh -4%, BAZ2B inh 12%, G9a inh 79µM*, HP1b binding inh 33%, ALOX12 inh 0% and Sfp inh inconclusive.
Cc1ccsc1/C=N/N=C/c1sccc1C was read as JMJD2A Tudor inh -14%, BAZ2B inh -31%, G9a inh 4%[0.501 µM], HP1b binding inh 12%, ALOX12 inh -28% and Sfp inh -8%.
For Cn1c(O)c(N=Nc2ccccc2)c2ccccc21 the results were JMJD2A Tudor inh -11%, BAZ2B inh -8%, G9a inh 22µM*, HP1b binding inh 1%, ALOX12 inh -72% and Sfp inh 50µM*.
`COc1ccc(OC)c(CNc2sc3c(c2C(=O)Nc2cc(OC)ccc2OC)CCCC3)c1` gave JMJD2A Tudor inh inconclusive, BAZ2B inh 22µM*, G9a inh 11µM*, HP1b binding inh -21% and ALOX12 inh inconclusive.
`COc1ccc(C(=O)NCCn2ccn3nc(-c4cc(C)ccc4C)cc3c2=O)cc1` gave ALOX12 inh 47%.
For COc1cc(S(=O)(=O)N2CCCCCC2)ccc1-n1cnnn1 the results were JMJD2A Tudor inh -27%, BAZ2B inh inconclusive, G9a inh inconclusive, HP1b binding inh 17%, ALOX12 inh inconclusive and Sfp inh 45µM*.
CNCCc1ccccn1 was read as JMJD2A Tudor inh inconclusive, BAZ2B inh inconclusive, G9a inh 5%[21.5 µM], HP1b binding inh inconclusive, ALOX12 inh -13% and Sfp inh -24%.
For COc1cccc(C(=O)NNC(=O)C(=O)N2CCCCC2)c1 the results were JMJD2A Tudor inh -15%, BAZ2B inh -21%, G9a inh 50µM*, HP1b binding inh 16%, ALOX12 inh -8% and Sfp inh 10%.
For COCCCNc1nc2c([S+](=O)([O-])c3ccc(Br)cc3)nnn2c2ccccc12 the results were ALOX12 inh 0%[6.33 µM].
COC(=O)c1ccccc1NC(=O)Cc1noc2ccc(C)cc12 was read as JMJD2A Tudor inh -29%, BAZ2B inh -12%, G9a inh -2%[59 µM], HP1b binding inh 0% and ALOX12 inh -1%.
C#CCOCCOCCOCCNc1nc(N2CCN(C(=O)CCCCCCCCCCNC(=O)Cn3cc(C[C@@H](C)O)nn3)CC2)nc(N2CCN(C(=O)CCCCCCCCCCNC(=O)[C@@H]([C@H](C)CC)n3cc(CCCCCN)nn3)CC2)n1 was read as JMJD2A Tudor inh 56µM*, BAZ2B inh inconclusive, G9a inh -3%[2.33 µM] and HP1b binding inh inconclusive.
`CCC1(c2ccc(Cl)cc2)NC(=S)N(c2ccc(C)c(C)c2)N1` (configuration not stated) gave JMJD2A Tudor inh -26%, BAZ2B inh -26%, G9a inh 18µM*, HP1b binding inh 15%, ALOX12 inh inconclusive and Sfp inh -10%.
`O=S(=O)(c1ccc2ccccc2c1)n1nc(-c2ccco2)nc1NCc1ccc(F)cc1` gave JMJD2A Tudor inh -35%, BAZ2B inh inconclusive, G9a inh 18µM*, HP1b binding inh 24% and ALOX12 inh -29%.
C=CCN1C(=O)/C(=c2\sc3nc(=O)c(Cc4ccccc4)nn3c2=O)c2ccccc21 was read as JMJD2A Tudor inh 56µM*, BAZ2B inh inconclusive, HP1b binding inh inconclusive, ALOX12 inh inconclusive and Sfp inh 13µM*.
Screening COc1ccc(N2CCN(Cc3nc4c(c(=O)[nH]c(=O)n4C)n3Cc3ccccc3C)CC2)cc1 returned JMJD2A Tudor inh -4%, BAZ2B inh -23%, G9a inh 28µM*, HP1b binding inh 19% and ALOX12 inh inconclusive.
Screening COc1cccc(Cn2c(=O)n(CC3CCC(C(=O)N4CCCC4)CC3)c(=O)c3sccc32)c1 (configuration not stated) returned ALOX12 inh 0%.
Screening CCOc1ccc(C2C(C(=O)Nc3ccc(F)cc3)=C(C)NC3=C2C(=O)CC(C)(C)C3)cc1 (configuration not stated) returned ALOX12 inh -26%.
For CC(C)OC(=O)C(C#N)c1nc2ccccc2nc1N1CCCC1 (configuration not stated) the results were JMJD2A Tudor inh -31%, BAZ2B inh -35%, G9a inh 11µM*, HP1b binding inh 0% and Sfp inh 8%.
Screening CCOc1ccc2ccccc2c1CNCc1ccco1 returned ALOX12 inh 10%.
Screening COc1cccc(C(=O)N2CCC(N3C[C@H](O)C[C@H]3C(=O)Nc3ccc4c(c3)OCCO4)CC2)c1 returned ALOX12 inh -15%.
Screening COC(=O)c1c(NC(=O)c2ccc(OC)cc2OC)sc2c1CCCCC2 returned JMJD2A Tudor inh -28%, BAZ2B inh -20%, G9a inh -41%[59 µM], HP1b binding inh 30% and ALOX12 inh -29%.
